Measured values taken from PubChem BioAssay AID1159580 (chemical genetic matrix, 2015).
Values joined by “and” are separate entries in the source; they are usually repeats but may differ in a detail not shown here. Equal entries are not always repeated. In all, about 5,500 compounds went through this assay and about 2,000 (36%) were called active. Inconclusive results (about 18%) are left out. No stated cut-off is given here; in the data, active means normalized growth mostly below about 0.91 (no sharp cut-off); inconclusive means no clear call, values can overlap the other calls; inactive means mostly above about 0.92. The list shows a part of the results.

Assay: chemical genetic growth profiling, strain panel (AID 1159580);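 further: tested at 20 µM; growth read once vehicle control cultures reached saturation at 30 °C; 1 = growth at the plate median or of vehicle wells; lower values mean less growth of the strain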
Details: S. cerevisiae deletion strains, growth OD

Measured: normalized growth

O=C(O)C1CCCNC1 (stereo not given)
inactive: locus YAL013W, strain DEP1, hits give low values 1 | locus YAL021C, strain ccr4, hits give low values 1.01 | locus YAL026C, strain drs2, hits give low values 1.02 | locus YAL030W, strain snc1, hits give low values 1.02 | locus YAL040C, strain CLN3, hits give low values 1 | locus YBL061C, strain skt5, hits give low values 1.02 | locus YBR009C, strain hhf1, hits give low values 1.01 | locus YBR021W, strain FUR4, hits give low values 0.999 | locus YBR023C, strain chs3, hits give low values 1.01 | locus YBR171W, strain sec66, hits give low values 1.03 | locus YBR229C, strain ROT2, hits give low values 1.01 | locus YBR231C, strain swc5, hits give low values 1.01 | locus YBR279W, strain paf1, hits give low values 1.01 | locus YCL011C, strain gbp2, hits give low values 1.01 | locus YCL016C, strain dcc1, hits give low values 1.01 | locus YCL029C, strain bik1, hits give low values 1.04 | locus YCL061C, strain MRC1 (second series), hits give low values 1 | locus YCL061C, strain MRC1, hits give low values 1.02 | locus YCL069W, strain vba3, hits give low values 1.02 | locus YCR088W, strain abp1, hits give low values 1.02 | locus YDL005C, strain med2, hits give low values 1.02 | locus YDL035C, strain GPR1, hits give low values 1.01 | locus YDL040C, strain nat1, hits give low values 1.02 | locus YDL074C, strain BRE1, hits give low values 1.03 | locus YDL101C, strain DUN1, hits give low values 1.01 | locus YDL134C, strain PPH21, hits give low values 1.01 | locus YDL185W, strain tfp1, hits give low values 1.01 | locus YDL192W, strain arf1, hits give low values 1.03 | locus YDR001C, strain nth1, hits give low values 1.02 | locus YDR069C, strain doa4, hits give low values 1.02 | locus YDR101C, strain arx1, hits give low values 1.02 | locus YDR137W, strain rgp1, hits give low values 1.02 | locus YDR150W, strain NUM1, hits give low values 1.01 | locus YDR159W, strain sac3, hits give low values 1.02 | locus YDR162C, strain NBP2, hits give low values 1.01 | locus YDR195W, strain ref2 0.991 | locus YDR297W, strain sur2, hits give low values 1.02 | locus YDR318W, strain mcm21, hits give low values 1.03 | locus YDR334W, strain swr1, hits give low values 1.02 | locus YDR335W, strain msn5, hits give low values 1.02 | locus YDR388W, hits give low values 1.02 | locus YDR392W, strain spt3, hits give low values 1.03 | locus YDR502C, strain sam2, hits give low values 1.01 | locus YEL003W, strain gim4, hits give low values 1.03 | locus YEL037C, strain rad23, hits give low values 1.02 | locus YEL061C, strain CIN8 (second series), hits give low values 1.02 | locus YEL061C, strain CIN8, hits give low values 1.01 | locus YER002W, strain NOP16, hits give low values 1.02 | locus YER015W, strain faa2, hits give low values 1.02 | locus YER016W, strain bim1, hits give low values 1.01 | locus YER110C, hits give low values 1.02 | locus YER111C, strain swi4, hits give low values 1.02 | locus YER155C, strain BEM2 (second series), hits give low values 1.02 | locus YER155C, strain BEM2, hits give low values 1 | locus YER167W, strain BCK2, hits give low values 1.02 | locus YFR010W, strain ubp6, hits give low values 1.02 | locus YGL078C, strain dbp3, hits give low values 1.02 | locus YGL086W, strain mad1, hits give low values 0.999 | locus YGL167C, strain pmr1, hits give low values 1.01 | locus YGL173C, strain kem1, hits give low values 1.02 | locus YGL227W, strain vid30, hits give low values 1.02 | locus YGL240W, strain doc1, hits give low values 1.02 | locus YGL248W, strain PDE1, hits give low values 1.01 | locus YGL253W, strain hxk2, hits give low values 1.02 | locus YGR078C, strain PAC10, hits give low values 1.02 and 1.01 | locus YGR135W, strain pre9, hits give low values 1.03 | locus YGR229C, strain SMI1, hits give low values 0.999 | locus YGR252W, strain gcn5, hits give low values 1.01 | locus YHR013C, strain ard1, hits give low values 1.04 | locus YHR027C, strain rpn1, hits give low values 1.01 | locus YHR030C, strain SLT2, hits give low values 1 and 0.996 | locus YHR079C, strain IRE1 (second series), hits give low values 1.02 | locus YHR079C, strain IRE1, hits give low values 1.01 | locus YHR094C, strain hxt1, hits give low values 1.02 | locus YHR129C, strain ARP1, hits give low values 1.01 | locus YHR142W, strain chs7, hits give low values 1.01 | locus YHR200W, strain rpn10, hits give low values 1.01 | locus YIL066C, strain RNR3, hits give low values 1.01 | locus YIL073C, strain SPO22, hits give low values 1.1 | locus YIL125W, strain kgd1, hits give low values 1.02 | locus YIR030C, strain dcg1, hits give low values 1.03 | locus YJL092W, strain hpr5, hits give low values 1.02 | locus YJL095W, strain BCK1 (second series), hits give low values 1.02 | locus YJL095W, strain BCK1, hits give low values 1.04 and 1 | locus YJL115W, strain asf1, hits give low values 1.01 | locus YJL129C, strain trk1, hits give low values 1.04 | locus YJL134W, strain LCB3, hits give low values 1.01 | locus YJL154C, strain vps35, hits give low values 1.03 | locus YJL164C, strain tpk1, hits give low values 1.01 | locus YJL166W, strain qcr8, hits give low values 1.01 | locus YJL168C, strain set2, hits give low values 1.02 | locus YJL187C, strain SWE1 (second series), hits give low values 1.02 | locus YJL187C, strain SWE1, hits give low values 1.01 | locus YJR043C, strain POL32, hits give low values 1.01 | locus YJR066W, strain TOR1, hits give low values 0.923
